Epigenetic derep = derepresses silenced GFP reporter in murine cells. murine LDR cells, GFP reporter derepression, 30 h. Potency, µM (titrated, usually from 53.9 µM), inactives show at the top dose GFP activation, most hits filed as activators. 0.2% of 280,000 active; also: % of control where 0% means no effect; nearly all actives have a fitted effect of over 60% in size
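GFP-positive cell count by laser-scanning cytometry (objects 20–120 um) after 30 h, 37 C compound exposure of murine LDR cells; reporter is CMV-GFP integrated at a silenced locus, inducible by HDAC or DNMT inhibitors.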
HTT ATP protect = cytoprotection in Huntington HTT-Q103 PC12 cell model | PC12 HTT-Q103 induced, cytoprotection, ATP luminescence, 40 h | Potency, µM (highest dose often 56.4 µM), for inactives: cytoprotection (ATP increase), actives largely listed as activators | 0.14% of 230,000 active; also: % of control where 0% means no effect; nearly all actives have a fitted effect of over 45% in size
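PC12 cells stably carrying ecdysone-inducible Htt exon 1 (Q103)–GFP were induced with 100 nM tebufenozide (final) alongside library compounds in a dose series. Cytoprotection was scored as retained ATP by ATPlite luminescence.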
PINK1 modulator = changes PINK1 expression. PINK1 immunofluorescence, high-content cytometry, 24 h. Potency, µM (highest dose often 76.6 µM), for the others: at the highest dose activation (PINK1 increase), actives largely listed as activators. 0.2% of 410,000 active; active = well fitted activation curve with a large enough effect; inconclusive = small, poorly fitted or top-dose-only effect; cell line not stated here; also: % of control where 0% means no effect; nearly all actives have a fitted effect of over 65% in size
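PINK1 protein level read as immunofluorescence by microplate cytometer in a fixed, stained stable cell line after 24 h exposure to five compound concentrations, with CCCP as control.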
Anesthetic bind = candidate novel general anesthetic via apoferritin binding; 0.074% of 350,000 active; AID 485281; Potency, µM (series often up to 77.5 µM), without a hit: top-dose activity change, negative = displacement, usual class: inhibitors; apoferritin/1-aminoanthracene competitive binding, fluorescence; P02791; also: % is scaled to controls: 0 for no effect and ±100 for the full control effect; nearly all actives have a fitted effect of over 20% in size
Target sequence (P02791 2-175 limits assumed): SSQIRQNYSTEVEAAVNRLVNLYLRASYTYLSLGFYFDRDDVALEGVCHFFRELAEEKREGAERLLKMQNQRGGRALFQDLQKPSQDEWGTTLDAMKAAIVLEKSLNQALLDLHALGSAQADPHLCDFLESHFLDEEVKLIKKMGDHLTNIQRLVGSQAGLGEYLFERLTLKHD
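Concentration-response curves derived by four-parameter Hill fitting of normalized fluorescence, where compounds displaced 1-AMA from 10 uM horse apoferritin following a brief 10 min room-temperature incubation; propofol titration acted as positive control.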
HTT aggregate = inhibitors of mutant huntingtin aggregate formation in PC12 cells | Potency, µM (titrated, usually from 46.1 µM), for inactives: top-dose activity change, negative = inhibition, most hits filed as inhibitors | PC12 HttQ103-GFP aggregates, Acumen cytometry, 40 h | 1.1% of 220,000 active; also: % is scaled to controls: 0 for no effect and ±100 for the full control effect; nearly all actives have a fitted effect of over 60% in size
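Steps: seed 1500 PC12 HTTQ103-GFP cells/well; add tebufenozide, 100 nM final; add compound titration; add ATPLite reagent; quantify GFP aggregates by laser scanning cytometry.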
TSG101-PTAP inh = blocks PTAP/TSG101 interaction to inhibit HIV-1 budding. Potency, µM (doses to about 115 µM), for inactives: at the highest dose activity change, negative = inhibition, most hits filed as inhibitors. Fluorescence polarization, FITC-PTAP peptide / Tsg101 binding. 340,000 tested, under 10 active. AID 493005; active = well fitted inhibition curve with a large enough effect in the main read-out, with a control signal flat, not every such curve was filed as active; inconclusive = small, poorly fitted or top-dose-only effect, or effect the other way, or a change in a side signal; inactive = no such curve, though single readings can be large or run the other way; also: % of control where 0% means no effect
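Fluorescence anisotropy tracks displacement of a FITC-tagged PTAP peptide (50 nM) from the Tsg101 binding domain (10 uM), following a 20 min room-temperature incubation at pH 7.5.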
* hit, by the source's call; ? = inconclusive; nt = no result given; [ ] = another dose, or the depositor's remark. Many of the other results were omitted from the sample, so hits are more common in it than they were. Unless noted, calls follow the shape of the dose curve; as a rule, active = well fitted curve in the direction sought with a large enough effect; inconclusive = small, poorly fitted or top-dose-only effect, or another doubt; inactive = no such curve, though single readings can be large; an effect the other way counts as inactive or inconclusive. Potency is read from the fitted curve at half-maximal effect.

SMILES	Epigenetic derep	HTT ATP protect	PINK1 modulator	Anesthetic bind	HTT aggregate	TSG101-PTAP inh
COc1ccc(NC(=O)c2sc3nc(-c4cccnc4)ccc3c2N)cc1	?	12%[10 µM]	45µM*	-12%	-1%[9.22 µM]	?
CC(=O)Nc1ccc(Oc2cnc3ccccc3n2)cc1	0%	23%	-2%	?	11µM*	-3%
N#C/C(=C\c1ccc(N2CCCCC2)o1)C(N)=O	7%	-6%[10 µM]	?	-15%	5%[9.22 µM]	?
COc1ccc(CNCc2cccc(Oc3ccccc3)c2)cc1	-1%	-54%	12%	-14%	2.8µM*	-5%
COc1ccccc1N1CCN(c2nc(CNC(=O)c3cc(C)oc3C)nc3ccccc23)CC1	nt	nt	2%	nt	nt	nt
O=C(NC(NC(=S)Nc1ccccc1)C(Cl)(Cl)Cl)c1cccc(Cl)c1 (centres undefined)	-1%	-71%	?	-21%	11µM*	-4%
CCC(OC(=O)c1cc2sccc2n1C)C(=O)NCC1CCCO1 (centres undefined)	-1%	-9%[10 µM]	2%[38.3 µM]	-10%	7%	-3%
Cc1c(C(=O)NCC2(c3ccccc3)CCOCC2)cnn1-c1nccc(-c2ccco2)n1	nt	nt	0%	nt	nt	nt
COC(=O)Cc1sc(-c2ccccn2)nc1-c1ccccc1	-2%	1µM*	0%	-10%	-5%	0%
CN1CCN(S(=O)(=O)c2ccc(Sc3nnnn3-c3ccccc3)c([N+](=O)[O-])c2)CC1	-3%	8%[10 µM]	-1%	-14%	11µM*	-1%
O=C1N/C(=N\N=C\c2ccccn2)SC1Cc1cccc(SC(F)F)c1 (centres undefined)	0%	-78%[10 µM]	3%	-10%	5.6µM*	0%
Cc1ccc2nc(-c3ccc(NS(=O)(=O)c4ccc(F)c(F)c4)cc3)sc2c1	?	11%[10 µM]	?	0%	2.8µM*	-1%
Cc1c(C(=O)N(C)Cc2ccccc2)oc2ccc(S(=O)(=O)N3CCCC3)cc12	-2%	-77%	-2%	-18%	11µM*	-6%
O=C(COC(=O)COc1ccccc1)Nc1ncc([N+](=O)[O-])s1	nt	nt	2%	nt	nt	-2%
CC(C)(C)c1ccc(-n2nc(C#N)c(Cl)cc2=O)cc1	0%	-192%	-4%	?	5µM*	-1%
Cc1c(Cl)cccc1NC(=O)c1cnc2sc(N3CCOCC3)nn2c1=O	1%	nt	1%	-2%	nt	nt
COCc1nnc(NC(=O)c2ccc(S(=O)(=O)N3CCCc4ccccc43)cc2)o1	0%	-134%	8%	-8%	?	9%
CC(C)(C)c1ccc(NC(=O)COc2ccc(-n3ccnc3)cc2)cc1	1%	-13%	0%	28µM*	?	-8%
O=C(Nc1ccc2c(c1)CCC2)C1CCCN(c2ncccn2)C1 (centres undefined)	2%	-22%[10 µM]	2%[38.3 µM]	-9%	9%	-1%
CCN(CC)Cc1c(O)ccc2c([N+](=O)[O-])c(C)n(-c3ccc(OC)cc3)c12	4%	-12%[10 µM]	-2%	-2%	5µM*	0%
CC1=NN(c2ccccc2)C(c2ccco2)C1 (centres undefined)	nt	nt	1%	nt	nt	-7%
Cc1ccc2[nH]c3c(N4CCN(Cc5ccc6c(c5)OCO6)CC4)ncnc3c2c1	-1%	-21%	nt	-6%	-5%	nt
Cc1cc2nc(N3CCCN(Cc4cccn4-c4ncccn4)CC3)nc(C)c2cc1C	nt	nt	-1%	nt	nt	nt
C[C@@H]1CN(Cc2ccc3c(c2)CN(Cc2cn[nH]c2-c2ccccc2)CCO3)C[C@H](C)O1	nt	nt	0%	nt	nt	nt
O=C(c1ccccc1)c1c2c(cc3sc4ccccc4[n+]13)-c1cccc3cccc-2c13	11µM*	nt	?	0%	7.9µM*	-14%
Nc1ccc2c(c1)C=C/C2=C\c1ccccc1	nt	nt	0%	nt	nt	nt
Cc1cc(Nc2cccc(F)c2)nc(-c2ccccc2O)n1	-1%	-21%	nt	-6%	25µM*	?

High-throughput results (PubChem BioAssay)
